Reference: PubChem BioAssay (NCATS)
Records with an inconclusive call do not appear. Calls of active or inactive are those of the source. Calls come from the whole dose curve; as a rule, active = well fitted inhibition curve with a large enough effect; inconclusive = small, poorly fitted or top-dose-only effect; inactive = flat fitted curve, though single readings scatter.

Target: Calcium and integrin-binding protein 1 (Homo sapiens) (UniProt Q99828)
Assay: Primary qHTS for Identification of Calcium Integrin Binding Protein 1 (CIB1) Competitor (AID 1508620);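 note: GST tagged CIB1 binding a fluorescein labelled alphaIIb integrin peptide tracer; top concentration of the series differs between compounds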
Details: CIB1-GST / FITC-alphaIIb peptide fluorescence polarization; series mostly up to 114 µM; activity change, negative = inhibition: at the top concentration
Method in brief: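 CIB1-GST (1 uM final) and compound incubated 15 min at room temperature before adding FITC-alphaIIb peptide tracer (100 nM final). Competition for binding read by fluorescence polarization (ex 480, em 540) after another 15 min at room temperature.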
% is set by controls: 0 for no effect and ±100 for the full control effect.

Sequence of Calcium and integrin-binding protein 1 (Homo sapiens) (Q99828 whole entry, looked up): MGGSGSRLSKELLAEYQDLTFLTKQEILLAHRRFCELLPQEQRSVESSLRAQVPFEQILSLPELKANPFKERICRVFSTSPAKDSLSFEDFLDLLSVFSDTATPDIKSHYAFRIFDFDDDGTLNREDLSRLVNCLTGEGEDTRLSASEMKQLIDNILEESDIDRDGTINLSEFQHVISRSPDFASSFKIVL

Structure (SMILES) | activity change, negative = inhibition
COc1ccc(C2=Nn3c(nnc3-c3ccccc3F)SC2)cc1OC1CCOC1 (centres undefined) | 0.264% (inactive)
Cc1ccc2nc3sc(C(=O)NC4CCC(O)CC4)cc3cc2c1 (centres undefined) | -0.684% (inactive)
COc1ccc(C2c3c(nc(C)[nH]c3=O)Oc3ccc4ccccc4c32)cc1OC (centres undefined) | 2.05% (inactive)
c1nc(NCCC2CCCO2)c2cc(-c3ccc4c(c3)OCO4)ccc2n1 (centres undefined) | -15% (inactive)
